Test [1] deals with Estrogen receptor beta (Homo sapiens) (UniProt Q92731). As to the kind of experiment: qHTS assay to identify small molecule agonists of the estrogen receptor beta (ER-beta) signaling pathway (AID 1259377; active means well fitted activation curve with a large enough effect in the signal ratio in the repeat runs, not every such curve was filed as active; the % refers to the signal ratio). Summed up:
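Measured by fluorescence intensity from a B/G FRET beta-lactamase substrate (2 h, room temperature) in ER-beta-UAS-bla HEK293T cells treated with DMSO-dissolved compounds for 16 hr at 37C and 5% CO2.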
In general terms: Quantitative high-throughput screening tests each substance at several concentrations.

For test [2] the target is unchanged. As to the kind of experiment: qHTS assay to identify small molecule antagonists of the estrogen receptor beta (ER-beta) signaling pathway (AID 1259378; active means well fitted inhibition curve with a large enough effect in the signal ratio in the repeat runs, not every such curve was filed as active; the % refers to the signal ratio; further: potency means the concentration at half of the fitted maximal effect). In short, it runs like this:
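ER-beta-UAS-bla HEK293T cells in 2% charcoal-stripped FBS medium treated with compound plus 1nM final 17-beta-estradiol for 16 hr at 37C. Beta-lactamase reporter read by FRET substrate fluorescence after 2 hours at room temperature.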

Test [3] can be described thus: qHTS assay to identify small molecule agonists of the androgen receptor (AR) signaling pathway in the presence of an antagonist - cell viability counter screen (AID 1259379).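 Further: MDA-kb2 human breast cancer cells carrying an MMTV luciferase reporter; series mostly up to about 92 µM; nearly all actives have a fitted effect of over 25% in size.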 Summed up: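 Nilutamide-containing (3.0uM final) MDA-kb2 cultures, 3,000 cells/well, were treated with compounds across 15 concentrations. After 16 hr at 37C with no CO2, cell viability was determined by CellTiter-Fluor fluorescence in the luciferase assay wells.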

Test [4] in a line: qHTS assay to identify small molecule agonists of the estrogen receptor beta (ER-beta) signaling pathway - cell viability counter screen (AID 1259380). Further: nearly all actives have a fitted effect of over 30% in size. Summed up: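 Steps: plate ER-beta-UAS-bla HEK293T cells, rest 6 hr; add compounds in DMSO; incubate 16 hr at 37C, 5% CO2; add FRET substrate 2 hr; add CellTiter-Glo, wait 30 min at room temperature; read luminescence.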
Test [5] is described as follows: qHTS assay to identify small molecule antagonists of the estrogen receptor beta (ER-beta) signaling pathway - cell viability counter screen (AID 1259382). Further: series mostly up to about 92 µM; nearly all actives have a fitted effect of over 55% in size. In short, it runs like this: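 Viability is scored by CellTiter-Glo luminescence (30 min, room temperature) in ER-beta-UAS-bla HEK293T wells already read for reporter fluorescence. Compound exposure lasts 16 hr at 37C alongside 1nM 17-beta-estradiol in charcoal-stripped serum medium.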

Test [6] concerns the target Estrogen receptor (Homo sapiens) (UniProt P03372). As to the kind of experiment: qHTS assay to identify small molecule agonists of the estrogen receptor alpha (ER-alpha) signaling pathway in the presence of an antagonist (AID 1259383; calls by dose curve; further: top concentration of the series differs between compounds; nearly all actives have a fitted effect of over 15% in size). In short, it runs like this: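 Readout was ERE-driven luciferase luminescence in VM7Luc4E2 cells, which express full-length ER-alpha endogenously. Compounds were tested at 15 concentrations for 22hr alongside 10.0nM ICI-182,780 (final concentration).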

Test [7] is described as follows: qHTS assay to identify small molecule agonists or antagonists of the thyroid stimulating hormone receptor (TSHR) signaling pathway - wild type cell line counter screen (AID 1259384; calls by dose curve). In short, it runs like this:
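Wild-type Hek293 cells, 800/well, 18 h at 37C, then compound with Ro20-1724 for 30 min RT. cAMP by HTRF (cAMP-d2/anti-cAMP cryptate), 1 h RT, fluorescence read. 15 concentrations, triplicates.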

Test [8] has as its target Thyrotropin receptor (Homo sapiens) (UniProt P16473). As to the kind of experiment: qHTS assay to identify small molecule antagonists of the thyroid stimulating hormone receptor (TSHR) signaling pathway (AID 1259385; calls by dose curve; further: nearly all actives have a fitted effect of over 20% in size). Summed up: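 TSHR-HEK293 cells (800/well) plated 18 h, then compounds with Ro20-1724 and TSH at 1.5 ng/mL final, 30 min at room temperature. cAMP quantified by HTRF (cAMP-d2/anti-cAMP-cryptate, 1 h); 15 concentrations in triplicate.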

The nature of test [9]: qHTS assay to identify small molecule agonists of the estrogen receptor alpha (ER-alpha) signaling pathway in the presence of an antagonist - cell viability counter screen (AID 1259386).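 Further: series mostly up to about 92 µM; cells exposed to compounds for 22 h at 37 °C before the viability read; nearly all actives have a fitted effect of over 30% in size.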 In short, it runs like this:
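In this counter screen, compound effects on VM7Luc4E2 viability were tested in the presence of the antagonist ICI-182,780 at 10.0nM final. Compounds were dosed at 15 concentrations, exposure lasted 22hr, and the CellTiter-Fluor signal was read.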

In test [10] the target is Androgen receptor (Homo sapiens) (UniProt P10275). As to the kind of experiment: qHTS assay to identify small molecule agonists of the androgen receptor (AR) signaling pathway in the presence of an antagonist (AID 1259381; calls by dose curve; further: nearly all actives have a fitted effect of over 15% in size). Summed up: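 Reporter-gene luminescence from MDA-kb2 cells exposed 16hr at 37C (0% CO2) to 15-point compound titrations with 3.0uM final nilutamide as AR antagonist.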

Values without a mark were called inactive. Inconclusive results are not listed. Calls of active or inactive are those of the source. Unless noted, the call rests on the fitted dose curve; in most records, active means well fitted curve in the direction sought with a large enough effect in the repeat runs; inconclusive means weak or mixed curves; inactive means no such curve, though single readings can be large; an effect the other way counts as inactive or inconclusive.
On the % scale 0 is the no-effect control and ±100 the full control effect.

Sequence of Thyrotropin receptor (Homo sapiens) (P16473 whole entry, looked up): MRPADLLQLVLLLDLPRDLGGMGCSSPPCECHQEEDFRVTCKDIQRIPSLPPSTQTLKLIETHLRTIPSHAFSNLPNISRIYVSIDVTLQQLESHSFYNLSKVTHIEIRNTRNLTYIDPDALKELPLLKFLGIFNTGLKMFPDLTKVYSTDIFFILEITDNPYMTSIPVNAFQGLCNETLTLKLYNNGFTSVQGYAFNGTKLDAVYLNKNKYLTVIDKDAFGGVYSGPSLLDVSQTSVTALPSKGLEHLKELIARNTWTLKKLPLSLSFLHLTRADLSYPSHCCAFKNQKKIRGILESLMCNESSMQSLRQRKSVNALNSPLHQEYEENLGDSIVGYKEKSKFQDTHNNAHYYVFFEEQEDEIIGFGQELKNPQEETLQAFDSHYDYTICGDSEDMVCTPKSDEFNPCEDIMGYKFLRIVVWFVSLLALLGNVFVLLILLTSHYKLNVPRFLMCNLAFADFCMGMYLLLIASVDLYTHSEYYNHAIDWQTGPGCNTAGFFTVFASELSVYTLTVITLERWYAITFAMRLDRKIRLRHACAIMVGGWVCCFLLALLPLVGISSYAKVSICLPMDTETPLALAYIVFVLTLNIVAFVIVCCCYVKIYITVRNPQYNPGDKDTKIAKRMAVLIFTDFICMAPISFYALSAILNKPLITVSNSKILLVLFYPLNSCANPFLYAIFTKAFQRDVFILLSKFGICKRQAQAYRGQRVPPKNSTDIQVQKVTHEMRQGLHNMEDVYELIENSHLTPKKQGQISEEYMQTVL
Sequence of Estrogen receptor beta (Homo sapiens) (Q92731 whole entry, looked up): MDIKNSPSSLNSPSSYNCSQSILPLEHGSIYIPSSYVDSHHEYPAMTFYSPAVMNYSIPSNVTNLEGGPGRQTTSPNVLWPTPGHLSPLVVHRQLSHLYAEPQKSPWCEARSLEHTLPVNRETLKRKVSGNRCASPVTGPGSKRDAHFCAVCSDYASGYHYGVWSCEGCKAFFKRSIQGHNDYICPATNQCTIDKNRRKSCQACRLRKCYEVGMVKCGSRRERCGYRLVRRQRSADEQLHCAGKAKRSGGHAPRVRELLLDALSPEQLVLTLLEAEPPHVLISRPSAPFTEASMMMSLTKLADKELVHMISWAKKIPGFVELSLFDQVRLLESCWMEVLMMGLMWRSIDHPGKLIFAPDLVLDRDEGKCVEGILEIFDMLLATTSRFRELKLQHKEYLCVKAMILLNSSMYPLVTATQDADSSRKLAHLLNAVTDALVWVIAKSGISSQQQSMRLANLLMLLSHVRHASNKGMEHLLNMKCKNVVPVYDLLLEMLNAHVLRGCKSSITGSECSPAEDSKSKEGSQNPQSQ
Sequence of Estrogen receptor (Homo sapiens) (P03372 whole entry, looked up): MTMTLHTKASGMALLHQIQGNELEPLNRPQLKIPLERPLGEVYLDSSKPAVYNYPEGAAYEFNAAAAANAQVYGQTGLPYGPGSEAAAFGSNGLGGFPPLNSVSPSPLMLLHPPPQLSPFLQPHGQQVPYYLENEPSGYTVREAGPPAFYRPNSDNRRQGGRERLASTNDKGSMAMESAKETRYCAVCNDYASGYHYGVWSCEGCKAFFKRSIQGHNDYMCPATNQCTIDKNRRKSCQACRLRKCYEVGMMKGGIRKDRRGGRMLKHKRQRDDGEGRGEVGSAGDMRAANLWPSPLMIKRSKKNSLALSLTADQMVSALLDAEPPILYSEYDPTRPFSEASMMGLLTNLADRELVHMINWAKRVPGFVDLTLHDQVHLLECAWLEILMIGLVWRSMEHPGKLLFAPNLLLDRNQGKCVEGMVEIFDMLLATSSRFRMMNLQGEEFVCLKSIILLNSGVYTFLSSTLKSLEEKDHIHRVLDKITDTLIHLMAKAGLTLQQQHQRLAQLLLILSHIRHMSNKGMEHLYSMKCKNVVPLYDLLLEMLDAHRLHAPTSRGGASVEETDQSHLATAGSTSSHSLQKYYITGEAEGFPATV
Sequence of Androgen receptor (Homo sapiens) (P10275 whole entry, looked up): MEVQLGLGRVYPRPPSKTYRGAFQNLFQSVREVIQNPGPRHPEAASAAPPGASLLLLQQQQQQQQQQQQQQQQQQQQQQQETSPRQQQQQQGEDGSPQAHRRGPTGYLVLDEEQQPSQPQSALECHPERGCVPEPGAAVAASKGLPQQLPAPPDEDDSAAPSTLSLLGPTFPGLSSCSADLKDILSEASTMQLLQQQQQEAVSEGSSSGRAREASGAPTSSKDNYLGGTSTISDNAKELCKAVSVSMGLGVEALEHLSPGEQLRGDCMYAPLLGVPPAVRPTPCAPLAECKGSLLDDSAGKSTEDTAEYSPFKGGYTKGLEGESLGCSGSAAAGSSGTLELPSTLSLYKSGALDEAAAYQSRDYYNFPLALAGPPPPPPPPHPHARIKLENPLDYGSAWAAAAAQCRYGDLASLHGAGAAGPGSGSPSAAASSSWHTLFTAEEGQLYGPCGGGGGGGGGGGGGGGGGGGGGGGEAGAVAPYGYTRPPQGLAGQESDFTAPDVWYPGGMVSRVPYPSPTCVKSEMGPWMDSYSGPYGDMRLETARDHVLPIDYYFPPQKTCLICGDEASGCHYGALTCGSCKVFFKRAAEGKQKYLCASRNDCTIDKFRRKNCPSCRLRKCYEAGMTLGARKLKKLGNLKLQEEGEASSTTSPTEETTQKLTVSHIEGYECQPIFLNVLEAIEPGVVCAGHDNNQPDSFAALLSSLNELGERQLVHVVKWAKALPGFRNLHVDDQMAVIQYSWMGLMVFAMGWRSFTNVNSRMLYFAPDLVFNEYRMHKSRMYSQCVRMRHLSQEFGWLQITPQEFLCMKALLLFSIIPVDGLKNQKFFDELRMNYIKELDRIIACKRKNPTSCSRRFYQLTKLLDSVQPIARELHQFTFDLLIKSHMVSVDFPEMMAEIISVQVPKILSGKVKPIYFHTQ

Consider `CCN[C@H]1C[C@H](C)S(=O)(=O)c2sc(S(N)(=O)=O)cc21`, for which the Potency result in test [1], in test [2], in test [3], in test [4] and in test [9] was “inactive” throughout. Further, the outcome in test [5], in [6], in test [7] and in test [8] was inactive.
With `C=CCCCCCCCCC(=O)OCC`, the Potency entry in test [1], in [2], in test [3], in test [4] and in [9] was “inactive” each time. Besides, the outcome in test [5], in [6], in [7] and in [8] was inactive.
Take `CC[N+](CC)(CC)CCOc1cccc(OCC[N+](CC)(CC)CC)c1OCC[N+](CC)(CC)CC`: the Potency entry in test [1], in test [2], in test [3], in test [4], in [10] and in test [9] was “inactive” throughout. The result in test [5], in test [7] and in test [8] was inactive.
On to `CC(CC=O)CC(C)(C)C` (centres undefined), for which the Potency entry in [1], in test [2], in test [3], in test [4] and in [9] was “inactive” in each case. The result in [5], in test [6], in test [7] and in [8] was inactive.
Take `Cc1ccc(-c2ncc(Cl)cc2-c2ccc(S(C)(=O)=O)cc2)cn1`: the Potency result in [1], in test [2], in test [3], in test [4], in test [10] and in [9] was “inactive” throughout. In addition, the compound was classed as inactive in test [5], in [7] and in test [8].
For the compound `COC(=O)C1=C(C)NC(C)=C(C(=O)OC(C)C)C1c1cccc2nonc12` (centres undefined), the Potency result in test [1], in test [3], in test [4], in [10] and in test [9] was “inactive” throughout. In addition, the Potency in test [2] is 26.6 µM (active). Further, the call in test [5] and in test [7] was inactive.
For `CCCO[Si](OCCC)(OCCC)OCCC`, the Potency entry in test [1], in [2], in test [3], in test [4] and in test [9] was “inactive” each time. For the same compound, the compound was classed as inactive in test [5], in [6], in test [7] and in [8].
Turning to `CCOC(=O)COc1cc(-n2ncc(C(F)(F)F)c(C)c2=O)c(F)cc1Cl`, the Potency result in [1], in test [2], in test [3], in test [4], in test [10] and in test [9] was “inactive” each time. The result in test [5], in [6], in test [7] and in test [8] was inactive.
Consider `CCOC(=O)CCC(=O)OCC`, for which the Potency entry in [1], in test [2], in test [3], in test [4] and in test [9] was “inactive” in each case. The outcome in test [5], in test [6], in test [7] and in test [8] was inactive.
For `C=CCOCC(O)CO` (centres undefined), the Potency result in test [1], in test [2], in test [3], in test [4] and in test [9] was “inactive” throughout. For the same compound, the compound was classed as inactive in test [5], in [6], in [7] and in test [8].
Regarding `CCOc1c(N2CCOCC2)cnn(C)c1=O`, the Potency entry in test [1], in test [2], in test [3], in [4], in [10] and in test [9] was “inactive” in each case. Further, the result in test [5], in test [6] and in test [8] was inactive.
Regarding `[K+]`, the Potency result in test [1], in test [2], in test [3], in test [4] and in [9] was “inactive” throughout. In addition, the call in test [5], in test [6], in test [7] and in [8] was inactive.
For `CCOC(=O)C(=O)CCCCCCl`, the Potency entry in test [1], in [2], in test [3], in test [4], in test [10] and in test [9] was “inactive” throughout. Further, the compound was classed as inactive in test [5], in test [6] and in [8].
As for `C=CC(=O)OCCCl`, the Potency result in test [1], in test [2], in test [3], in [4] and in test [9] was “inactive” each time. Further, the compound was classed as inactive in test [5], in [6], in test [7] and in test [8].
Take `CCCCCCCCCCOc1cc2c(=O)c(C(=O)OCC)c[nH]c2cc1OCC`: the activation in test [1] is -0.652% [at 8.39 µM]; in test [6], 0.417% [at 8.39 µM]. For the same compound, in [2], the activity, negative = inhibition was 11.6% [at 8.39 µM]. For the same compound, the activity change, negative = cytotoxicity is 0.727% [at 8.39 µM] in test [3], 7.19% [at 8.39 µM] in test [4], 5.47% [at 8.39 µM] in test [5] and -3.47% [at 8.39 µM] in test [9]. In test [7], the cAMP activity change was -4.45% [at 8.39 µM]. Besides, in test [8], the activity change, negative = inhibition was 0.172% [at 8.39 µM].
Take `O=S(=O)(O)c1cc(O)c(O)c(S(=O)(=O)O)c1`: the Potency entry in [1], in test [2], in test [3], in [4], in test [10] and in test [9] was “inactive” in each case. Moreover, the call in [5] and in test [6] was inactive.
In the case of `[O-][n+]1cccc(CO)c1`, the Potency result in [1], in [2], in test [3], in test [4] and in test [9] was “inactive” in each case. The compound was called inactive in test [5], in test [6], in test [7] and in test [8].
Turning to `CC(=O)O[C@@]12CO[C@@H]1C[C@H](O)[C@@]1(C)C(=O)[C@H](O)C3=C(C)[C@@H](OC(=O)[C@H](O)[C@@H](NC(=O)OC(C)(C)C)c4ccccc4)C[C@@](O)([C@@H](OC(=O)c4ccccc4)[C@H]21)C3(C)C`, the Potency result in test [1], in test [2], in test [3], in test [4], in [10] and in test [9] was “inactive” each time. Besides, the compound was classed as inactive in [5] and in [6].
As to `Cc1ncc([C@@H](CCCCCCc2ccc3c(n2)NCCC3)CC(=O)O)cn1`, the Potency result in test [1], in test [2], in test [3] and in test [4] was “inactive” each time. Also, the call in [5] was inactive.
Turning to `C[N+](C)(CCOc1ccccc1)Cc1cccs1`, the Potency entry in [1], in [2], in test [3], in [4], in test [10] and in [9] was “inactive” throughout. In addition, the compound was classed as inactive in test [5] and in test [8].
For `CC(=O)N1C[C@H](O)C[C@H]1C(=O)O`, the Potency entry in test [1], in test [2], in test [3], in test [4], in [10] and in test [9] was “inactive” each time. The compound was classed as inactive in [5], in test [7] and in test [8].
For `OCCCCCO`, the Potency result in test [1], in [2], in test [3], in test [4] and in test [9] was “inactive” each time. Besides, the result in [5], in test [6], in [7] and in test [8] was inactive.
For `CCCOC(=O)CC`, the Potency result in [1], in test [2], in test [3], in test [4], in test [10] and in test [9] was “inactive” throughout. In addition, the outcome in test [5], in [6], in test [7] and in test [8] was inactive.
Consider `Cc1ccc(C(=O)c2ccccc2)cc1`, for which the Potency entry in test [1], in test [2], in [3], in test [4], in test [10] and in test [9] was “inactive” throughout. Besides, the compound was classed as inactive in test [5], in test [7] and in test [8].
For the compound `O=C(O)Cc1csc(-c2ccc(Cl)cc2)n1`, the Potency result in test [1], in test [2], in [3], in test [4], in [10] and in [9] was “inactive” each time. The result in test [5], in test [6] and in test [8] was inactive.
On to `CCCCOCCOC(=O)COc1cc(Cl)c(Cl)cc1Cl`, for which the Potency result in test [1], in test [2], in test [3], in test [4], in [10] and in test [9] was “inactive” throughout. The result in [5], in test [6], in [7] and in [8] was inactive.

The values above are taken from PubChem BioAssay (Tox21).
